The full list was thinned out, with hits kept by preference.
Pf Dd2 inh: qHTS Primary assay for Inhibitors of Plasmodium falciparum Dd2 growth in vitro | P. falciparum Dd2 growth, SYBR Green, 72 h | Potency, µM (doses to about 28.9 µM), for inactives: at the highest dose activity, negative = inhibition, actives largely listed as inhibitors | actives 4.3% (n = 120,000) | AID 1347417, 2020; active = well fitted inhibition curve with a large enough effect;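 note: plate controls were DMSO vehicle for no effect and reference drug for full effect; nearly all actives have a fitted effect of over 65% in size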
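Infected erythrocytes (Dd2, 0.3% parasitemia, 2.5% hematocrit final) are added to compound in RPMI-1640/Albumax II medium, grown 72 h at 37C in low oxygen, then lysed with saponin/Triton-X containing SYBR Green and read by fluorescence.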
Numbers without * were called inactive; i = inactive; [ ] = remark or other dose. Potency is the fitted concentration of half-maximal effect.

SMILES	Pf Dd2 inh
Cn1cc([C@@H](NC(=O)CCc2ccsc2)C2CC(O)C2)cn1 (some centres not stated)	-9%
Cc1ccc([S+](=O)([O-])c2nnn3c2nc(NCc2ccncc2)c2ccccc23)cc1	7%
COc1cccc(CNC(=O)c2ccc(CSc3nc4ccncc4n3Cc3cccc(C)c3)cc2)c1	3.2µM*
CCN1CCN(c2cc(C)c3cc(NC(=O)/C=C/c4ccc(OCCC(C)C)cc4)ccc3n2)CC1	1.1µM*
O=C1NCCCCCCN(C(=O)Nc2ccc3c(c2)OCCO3)[C@H]2CCC[C@@H]12	i
Clc1ccc2nc(N3CCC(NCCc4cccnc4)CC3)sc2c1	11µM*
CC(C)Oc1ccc(CNC(=O)c2ccc3c(c2)nc2n3CCCCC2)cc1	-15%
COc1ccc(CN2C(=O)C3(CCOCC3)CC2c2nnnn2C(C)(C)C)c(OC)c1 (configuration not stated)	-22%
CN1[C@@H](CCC(=O)N2CCOCC2)CNC(=O)[C@@H]2[C@H]1CCN2C1CCOCC1	-19%[44.1 µM]
CN(CC1CCCCC1)C1CCc2ccccc21 (configuration not stated)	-21%[44.1 µM]
CCc1noc(-c2ccn3c(CNC(=O)c4cc(Cl)ccc4F)nnc3c2)n1	-4%
Cc1ccc(C(=O)N2CCN(c3cc(-c4cccs4)[nH]n3)CC2)cc1	i
Cc1c(Cl)c(C(=O)N[C@H]2[C@@H]3CCO[C@@H]3[C@@H]2C2CCCC2)nn1C	-9%
O=C(NCc1nnc2c(-c3nc(C4CC4)no3)cccn12)C1CCCC1	i
CC(C)(C)C(=O)N1CC[C@H]2CC(=O)N(C3CCCCC3)CC[C@H]2C1	i
Oc1ccccc1-c1cc(-c2cccnc2)c2cncn2c1	0.35µM*
Cc1ccccc1-c1nccn2c(C3CN(Cc4ccc(O)cc4)C3)ncc12	11µM*
CCOCC1(C)COc2ccc(C(=O)Nc3cccc(N(C)C)c3)cc2N1 (configuration not stated)	3.2µM*
COc1ccc(C(=O)NC2CCN(c3cnn(CC4CC4)c(=O)c3)CC2)c(OC)n1	-17%
CCC(=O)N1CCc2cc(CNC(=O)Cc3ccc(OC)c(OC)c3)ccc21	23%
O=C(c1ccco1)N1CCC(c2n[nH]c(=O)n2-c2ccccc2)CC1	4%
Cc1cccc(NC(=O)CN2C(=O)C(c3ccccc3)=NC23CCCC3)c1C	-24%
COc1ccc(CNC2(Cc3cc(C(=O)N4CCCCC4)on3)COC2)cc1	i
O=C(Nc1ccccc1)N1CC(Oc2cccc(-c3nc(-c4ccccc4)no3)c2)C1	22%[5.79 µM]
COc1cccc(NC(=O)c2sc3nc(C)c(C(=O)Nc4ccc(C)cc4C)c(-c4sccc4C)c3c2N)c1	2.2µM*
SMILES	Pf Dd2 inh
CC(O)c1cc2n(n1)CCCN(C(=O)Cn1nc3ccccc3n1)C2 (configuration not stated)	-4%
O=C(CN1C(=O)NC2(CCS(=O)(=O)CC2)C1=O)Nc1ccc(Cl)cc1F	9%
N#Cc1ccc(C(=O)Nc2ccc([C@@H](O)[C@H]3COCC(=O)N3Cc3ccc(F)cc3)cc2)cc1	10µM*
O=C(c1ccccc1C(F)(F)F)N1CCC(n2cnnc2C2CC2)CC1	5%
CCOC(=O)C1CCN(C(=O)c2cn3ccnc(-c4ccc(OC)cc4)c3n2)CC1	i
Cc1cccc2c1nc1n2[C@@H](CNC(=O)c2ccncc2)COC1	-6%[44.1 µM]
COCCN1C(=O)c2ccccc2C(C(=O)Nc2nnc(C(C)C)s2)C12CCCCC2 (configuration not stated)	11µM*
CCC(C)Oc1ccc(CNC(=O)c2cn(CCN)nn2)cc1 (configuration not stated)	-19%
COCCN1C[C@H]2CN(C(=O)NCc3ccccc3)CCN2C1=O	-9%[44.1 µM]
COc1ccc(C(=O)N2C[C@@H](F)C[C@H]2C(=O)N2CCCCC2)c(OC)c1	31%
Cc1ncsc1C(=O)N1CCCC(CCc2ccc(F)cc2F)C1 (configuration not stated)	-5%
O=S(=O)(Nc1nc2n(n1)C(c1ccc(F)cc1)C=C(c1ccccc1)N2)c1ccccc1 (configuration not stated)	0%
Cc1ccc(-n2nc(C(=O)N3CCN(c4ccccc4F)CC3)c3c4ccccc4n(C)c3c2=O)cc1	29%
CN1CCNc2cc(Nc3ccncc3)ncc2C1	52%[44.1 µM]
CN(C)c1ccc(CN2CCC(c3nc4ccncc4[nH]3)C2)cc1 (configuration not stated)	-18%[44.1 µM]
CN(C)C(=O)c1ccc(OC2CCN(C(=O)c3ccccc3C(F)(F)F)CC2)nc1	-4%
COc1ccc(CN2Cc3[nH]nc(-c4ccccc4)c3CC2=O)cc1	-17%[44.1 µM]

Screens (PubChem BioAssay)
